# Test results from PubChem BioAssay (NCI).
# The panel holds about 83,000 compounds, 20% with a hit somewhere; the sample as a whole holds those more often.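 In brief: 96-well plates, 48 h treatment, single concentration, percent growth endpoint.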 A number with no mark means an inactive call. Activity calls are given as the source filed them. Rule for the calls: active = growth percent below 10; inactive = the rest.
# How the values were obtained:
# Test in all cases: NCI-60 one-dose screen, 48 h (100 = growth as untreated, 0 = no growth, -100 = all killed)
# T-47D breast = conditions: 10 µM
# BT-549 breast = conditions: 10 µM unless noted
# MDA-MB-435 melanoma = conditions: 10 µM unless noted
# SW-620 colon = conditions: 10 µM unless noted
# MCF7 breast = conditions: 10 µM unless noted
# HCT-116 colon = conditions: 10 µM unless noted
# HCC-2998 colon = conditions: 10 µM unless noted
# KM12 colon = conditions: 10 µM unless noted
Structure (SMILES),growth (T-47D breast),growth (BT-549 breast),growth (MDA-MB-435 melanoma),growth (SW-620 colon),growth (MCF7 breast),growth (HCT-116 colon),growth (HCC-2998 colon),growth (KM12 colon)
CCOC(=O)c1cn2c3c(cc(F)cc3c1=O)C(CC)c1ccccc1C2 (stereo unspecified),93.1%,96.7%,93.9%,107%,90.3%,102%,93.7%,102%
COc1ccc(S(=O)(=O)c2ccc(C(N)=O)cc2)cc1NC(=O)c1[nH]c(C)c2c1CCCCC2=O,34.4%,58.6%,28.6%,68.4%,23.1%,60%,66%,65.4%
CC(=O)OC[C@]1(C)C=C2C(=O)[C@](C)(O)C3(CC3)C(C)=C2[C@H]1OC(C)=O,73.6%,72.6%,95.4%,88.2%,57.1%,62.3%,81.8%,78.4%
O=C1C(Cl)=C(NCCCN2CCOCC2)C(=O)c2ccccc21,102%,97.2%,63.9%,79.2%,74.6%,97.5%,91.3%,91.4%
COc1ccccc1/C=C/C(=O)/C=C/c1ccccc1O,-37.2% (active),-34.1% (active),-36.3% (active),-80.3% (active),-18.6% (active),-93.2% (active),4.04% (active),-93.9% (active)
C=C(C)CCCC(C)CC#N (stereo unspecified),92.7%,95.9%,104%,115%,99.3%,97.5%,104%,95%
CCCCCCCCCCCCCCn1c2ccccc2c2c3c(c4c5cc(OC)ccc5oc4c21)C(=O)NC3=O,104%,101%,103%,104%,102%,105%,,102%
Cc1nc2cc(Nc3nc(Cl)nc(Nc4ccc(F)cc4)n3)ccc2n1Cc1ccccc1,57%,90.6%,95.6%,84.8%,61.5%,3.88% (active),94.5%,69.2%
Cc1nn(-c2ccccc2)c2nc3nc4c(c(N)c3c(-c3ccc(Cl)cc3)c12)CCCC4,108%,113%,97%,79.5%,97.8%,80.2%,,105%
O/N=C/c1cccs1,111%,112%,99.8%,104%,99.2%,102%,,110%
COc1cccc(OC(=O)c2ccccc2)c1OC(=O)c1ccccc1,80.2%,83.4%,-16.4% (active),40.1%,47.4%,51.3%,,45.2%
COc1ccc(-c2c(-c3cc4c(c(OC)c3OC)OCO4)noc2N)cc1,47.5%,60.1%,-32.1% (active),17.9%,19.7%,22.2%,20.6%,18.9%
Cn1c(=O)c(S(=O)(=O)c2ccccc2)cc2ccc3c(cnn3-c3ccc(Cl)cc3)c21,50.5%,66.1%,80.8%,90.5%,99.8%,63.5%,93.4%,89.3%
O=c1oc2ccccc2cc1-c1csc(N=Nc2c(O)[nH]c3ccc(Br)cc23)n1,107%,102%,98.8%,103%,94%,98.1%,102%,103%
Nc1cc(Br)c(-c2nnc(CCC(=O)c3nc4ccccc4[nH]3)o2)c(Br)c1,72.6%,40.6%,5.71% (active),72.1%,18.9%,53.3%,,69%
COc1ccc(C2CC(c3cc(OC)c(OC)c(OC)c3)=NN2c2ccc(S(N)(=O)=O)cc2)cc1 (stereo unspecified),55.9%,83.9%,66.2%,67.9%,57%,48.2%,79.7%,63.5%
CCOC(=O)c1cc2c(n(C)c1=O)-c1cnn(-c3ccc(OC)cc3)c1CC2,82.8%,101%,92.6%,119%,97.2%,108%,120%,112%

Structure (SMILES),growth (T-47D breast),growth (BT-549 breast),growth (MDA-MB-435 melanoma),growth (SW-620 colon),growth (MCF7 breast),growth (HCT-116 colon),growth (HCC-2998 colon),growth (KM12 colon)
COc1ncc(F)c(OC)n1,104%,108%,106%,107%,96.6%,101%,110%,105%
COc1cc(/C=C2\C(=O)N(c3c(Cl)cccc3Cl)c3ccccc32)cc(OC)c1O,51.8%,33.4%,35.2%,31.4%,25.3%,15.7%,,28.4%
CC1=C(C/C=C(\C)CCC[C@H](C)CCC[C@H](C)CCCC(C)C)C(=O)c2ccccc2C1=O,110%,96.7%,108%,104%,108%,98.8%,108%,105%
Cc1cc(Cl)c2c(Cl)ccc(Cl)c2n1,103%,100%,102%,114%,99.3%,100%,116%,108%
O=C(CCc1nnc2sc(/C=C\c3ccccc3)nn12)c1nc2ccccc2[nH]1,61.1%,93.1%,83.8%,118%,77.3%,59.7%,95.8%,92.5%
CON=C1C[C@]2(C[C@@H]3C[C@@H](C/C=C(\C)C[C@@H](C)/C=C/C=C4\CO[C@@H]5[C@H](O)C(C)=C[C@@H](C(=O)O3)[C@]45O)O2)O[C@H](/C(C)=C/C(C)C)[C@H]1C,29.7%,89.2%,43.7%,34.5%,42%,17.8%,48.7%,33.4%
COc1ccc(OC2=CC(=O)c3ccc(C)nc3C2=O)cc1,79.9%,90.7%,83%,94.9%,72.4%,74.3%,102%,81.3%
COC(=O)c1c2c(c(C)[n+]([O-])c1C)C(=O)C=C(NCc1ccc(F)cc1)C2=O,-41.1% (active),-91.3% (active),-93.1% (active),-9.71% (active),-60.6% (active),0.358% (active),-40.2% (active),1.23% (active)
Cc1ccc2nc(NC(=O)CSC(=S)N3CCN(Cc4ccccc4)CC3)sc2c1,-32.5% (active),-55.4% (active),-38.5% (active),-84.7% (active),-71.2% (active),-54.9% (active),,-92.7% (active)
COc1cccc(C2C3=C(COC3=O)N(CCO)c3cc4c(cc32)OCO4)c1 (stereo unspecified),49.1%,37.2%,-40.1% (active),22.4%,14.6%,8.72% (active),,14.3%
CS(=O)(=O)Nc1cccc(C(=O)NCc2ccc(N3CCOCC3)cc2)c1,95.4%,95.6%,105%,108%,99%,101%,,97.1%
O=c1[nH]c(-c2ccccn2)nc2sc3c(c12)CCCCCC3,42.6%,62.2%,46.4%,25%,29.6%,24.6%,,33.6%
CC(=O)c1cc(C)c(OC(=O)c2ccccc2)c(C)c1,74.9%,97.6%,95.2%,103%,105%,93.7%,100%,104%
CC1(C)N=C(N)N=C(N)N1c1cccc(/C=C/C=C/c2cccc([N+](=O)[O-])c2)c1,78.1%,46.1%,23.3%,44.6%,57.9%,24.7%,45.1%,35.5%
COc1cc2nc(SCc3cc(OC)c(OC)c(OC)c3)n(-c3ccccc3OC)c(=O)c2cc1OC,88.6%,87.5%,0.0693% (active),76.4%,77%,88%,94.6%,54.1%
O=C(N/N=C(\CS(=O)(=O)c1ccccc1)c1cc2cc(Br)ccc2oc1=O)c1ccccc1,94.1%,102%,100%,102%,98.2%,104%,103%,105%
Cc1cc(=O)oc2c1ccc1oc(C(=O)c3ccccc3)c(C)c12,76.3%,101%,95.8%,92.2%,69.4%,83.5%,,73.2%
